Screening results (PubChem BioAssay)
Compounds with a hit are over-represented: about 3.5% of the library has one in this group of screens.
FBW7 activator – FBW7 E3 ligase activators, primary screen, biochemical, AlphaScreen, human. normalized activity (activation), % at 26.1 µM. actives 0.13% (n = 650,000). AID 1259310, 2017. F-box/WD repeat-containing protein 7 (Homo sapiens), Q969H0. AlphaScreen FBW7–phospho-cyclin E peptide binding, activator screen; in the data active = normalized activity above about 1.9%;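 also: purified mutant Fbw7 with reduced substrate affinity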
TEAD-YAP inh – TEAD-YAP interaction inhibition, primary screen, TEAD-YAP interaction inhibitor project, luminescence, HEK-TIYL cells. AID 1259422, 2018. actives 1.4% (n = 640,000). inhibition, % at 9.12 µM. TEAD-Gal4/YAP UAS-luciferase luminescence; in the data active = inhibition above about 32%;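 also: 0% = median of test compound wells and 100% = reference inhibitor wells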
MITF primary – MITF inhibitors, primary screen, biochemical, AlphaScreen, human; Microphthalmia-associated transcription factor (Homo sapiens), O75030; AlphaScreen MITF homodimerization, bead proximity signal; inhibition, % at 2.6 µM; actives 0.91% (n = 650,000); AID 1259374, 2018; in the data active = inhibition above about 50%;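 also: 0% = vehicle wells with protein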
GPR151 ag – activators of human GPR151, primary screen, cell-based, PathHunter beta-arrestin, luminescence; G-protein coupled receptor 151 (Homo sapiens), Q8TDV0; PathHunter beta-arrestin GPR151 cells; actives 1% (n = 650,000); activation, % at 11.2 µM; AID 1508602, 2020; in the data active = activation above about 4.9%;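 also: 0% = median of compound wells and 100% = cells with positive control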
GPR151 conf act – GPR151 activators, triplicate retest, confirmation, cell-based, PathHunter beta-arrestin, luminescence; shares compounds with GPR151 ag; GPR151 PathHunter beta-arrestin cells, 90 min; % of EA-reagent control over plate median; activation, % at 11.2 µM; 6,700 tested, under 10 active;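 active = mean percent activation across replicates above the confirmation screen cutoff of 4.91%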
GPR119 counter – GPR119 activators in beta-arrestin cells, counter-screen for GPR151 activator project, cell-based, PathHunter beta-arrestin, luminescence, triplicate. activation, % at 11.2 µM. 90 min; 0 = compound-well median, 100 = enzyme-acceptor control. shares compounds with GPR151 ag. actives 0.3% (n = 6,700);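 active = mean percent activation in the counterscreen above 29.09%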;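 also: counterscreen on off-target GPR119 to flag nonselective hits from the GPR151 activator screen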
Target sequence (Q8TDV5 whole entry, looked up): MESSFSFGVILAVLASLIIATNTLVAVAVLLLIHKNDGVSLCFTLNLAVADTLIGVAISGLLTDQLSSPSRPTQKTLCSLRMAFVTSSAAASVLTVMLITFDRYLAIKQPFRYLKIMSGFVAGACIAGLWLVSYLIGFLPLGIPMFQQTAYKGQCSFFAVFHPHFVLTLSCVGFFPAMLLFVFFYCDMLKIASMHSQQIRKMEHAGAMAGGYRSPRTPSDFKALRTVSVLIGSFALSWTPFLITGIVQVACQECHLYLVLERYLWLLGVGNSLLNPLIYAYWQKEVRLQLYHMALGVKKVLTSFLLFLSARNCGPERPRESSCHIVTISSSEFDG
* = called active by the depositor; / = no result shown; ! = not confirmed by another sample.

SMILES | FBW7 activator | TEAD-YAP inh | MITF primary | GPR151 ag | GPR151 conf act | GPR119 counter
CCc1ccccc1S(=O)(=O)Cc1ccc(C(=O)NC2CCCC2)o1 | 1 | 8 | 14 | 3 | / | /
CCC(C)NC(=O)c1ccc2nc(NC(=O)c3ccc([N+](=O)[O-])cc3)sc2c1 (stereo not given) | 0 | 3 | 13 | 8.8* | 0 | 1
Cc1nc(SCC(=O)O)cc(-c2ccccc2)n1 | 0 | -5 | -14 | 5.0* | -1 | -2
Cc1cc(C)c(C(=O)N2CCC3(CC2)CC3C(=O)NCc2cccc(C(F)(F)F)c2)[nH]1 (stereo not given) | 0 | 3 | 4 | 1 | / | /
CSc1nsc(SC)c1NC(=O)OC1CCCC1 | 0 | 7 | 11 | -1 | / | /
CC(=O)c1cccc(CN2CCCC(CNC(=O)c3cccs3)C2)c1 (stereo not given) | 0 | 3 | -2 | 10* | 0 | -14
CCOc1ccc(-c2cccc(NC(=O)COc3ccc(C(=O)c4ccccc4)cc3)c2)nn1 | 0 | 5 | 21 | 7.3* | -1 | -1
CCOC(=O)C1=C(C)NC2=C(C(=O)C(C(=O)OC)C(C)C2)C1c1cccc(Oc2ccccc2)c1 (stereo not given) | 0 | 7 | 3 | 1 | / | /
CCOc1ccc(-n2c(C)c(C(C)=O)c3cc(OC(C)=O)ccc32)cc1 | 0 | -1 | -12 | 5.3* | -1 | -8
Nc1cccc(-c2ncc(C(=O)NCc3ccccc3)s2)c1 | 0 | 3 | 11 | 1 | / | /
Clc1ccc(SCCCCn2cncn2)cc1 | 0 | 5 | -4 | 9.2* | 0 | 5
CCOc1cccc2cc(-c3csc(Nc4ccc(OC)cc4OC)n3)c(=O)oc12 | 0 | -1 | -4 | 0 | / | /
CCOc1ccccc1/C=N\NC(=O)CCn1cnc2ccccc21 | 0 | 2 | 5 | 1 | / | /
CC(=O)Nc1ccc(NC(=O)c2cc([N+](=O)[O-])ccc2Cl)cc1 | 0 | 14 | 17 | -1 | / | /
CCOC(=O)c1c(NC(=O)CN(C)C)sc2c1CC(C)(C)NC2(C)C | 0 | 10 | 40 | 2 | / | /
CC1(C)Cc2c(sc(NC(=O)c3ccccc3F)c2C(N)=O)C(C)(C)N1 | 0 | 5 | 3 | 6.3* | 0 | 2
CCOC(=O)N(CC#N)c1ccc(C)cc1 | 0 | -4 | 6 | 0 | / | /
Cc1cc2nnc(SCC(=O)Nc3sc4c(c3C#N)CCCCC4)n2c2ccccc12 | 0 | -2 | 12 | 5.9* | 1 | 13
O=C(O)/C=C/C(=O)Nc1ccc(Sc2ccc([N+](=O)[O-])cc2)cc1 | 0 | -7 | 0 | 3 | / | /
C=CCOc1ccccc1CN1CCc2nncn2CC1 | 0 | -3 | 5 | 7.4* | 0 | 4
COc1ccc(/C(C)=N\NC(=O)COc2ccc(C)cc2[N+](=O)[O-])cc1OC | 0 | -3 | 1 | 7.4* | 0 | 1
CC1CCCC(NC(=O)c2ccc(CNS(=O)(=O)c3ccc(F)cc3)cc2)C1C (stereo not given) | 0 | -5 | -3 | 6.3* | 0 | -10
CCc1nc2sc(C(c3cccc(OC)c3)N3CCC(C(N)=O)CC3)c(O)n2n1 (stereo not given) | 0 | -2 | 6 | 5.8* | -1 | -4
O=C1CCCCC(=O)N(c2ccccc2)c2ccccc21 | 0 | 15 | -9 | -1 | / | /
CC(C)Sc1nc(-c2ccco2)nc2c1c(=O)n(C)c(=O)n2C | 0 | -6 | -7 | 2 | / | /
Fc1ccc(CN2CCC(N3CCN(Cc4ccccc4)CC3)CC2)cc1 | 0 | 11 | 43 | 0 | / | /
CNC(=O)C(=O)NCC(c1ccco1)S(=O)(=O)c1ccc(Cl)cc1 (stereo not given) | 0 | 18 | 11 | 5.2* | -1 | -7
CC(C)=CCCC(C)CN1CCc2nnc(CNC(=O)c3ccccn3)n2CC1 (stereo not given) | 0 | 2 | 8 | 6.8* | 1 | 8
C=C(C)CSc1nc2sc3c(c2c(=O)n1C1CCCCC1)CC(C)(C)OC3 | 0 | 1 | 10 | -1 | / | /
